From PubChem BioAssay (EPA / NIEHS)
Records with an inconclusive call do not appear. The source made the active and inactive calls. Rule for the calls, unless noted: active = hit-call score of the fitted dose curve at least 0.9, where 1 is the maximum; inconclusive = response in the unintended direction; inactive = score below 0.9.

Columns and labels:
[1] = molecular target: human Peroxisome Proliferator-activated Receptor alpha (PPARa), PPARA (gene 5465) (UniProt Q07869); assay: ATG_PPARa_TRANS: Attagene TRANS-FACTORIAL HepG2 Assay for human Peroxisome Proliferator-activated Receptor alpha (PPARa) (AID 2283001);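 for AC50: potency for gain of reporter signal over DMSO so agonist or activator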
How it was run: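 HepG2 cells transiently transfected with multiplexed GAL4-UAS reporters driven by exogenous chimeric NR-Gal4 proteins; reporter mRNA measured after 24 h dosing. Read-out by RT-PCR, 6-FAM labelling, HpaI digestion and capillary electrophoresis; gain of signal versus DMSO.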

[2] = molecular target: human Retinoic Acid Receptor beta (RARb), RARB (gene 5915) (UniProt P10826); assay: ATG_RARb_TRANS: Attagene TRANS-FACTORIAL HepG2 Assay for human Retinoic Acid Receptor beta (AID 2283004)
How it was run: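 HepG2 cells were transiently transfected with GAL4-UAS reporter units that report activity of exogenous chimeric NR-Gal4 proteins, then exposed to compound for 24 h. Reporter mRNA was quantified by RT-PCR with capillary electrophoresis fluorescence, as gain of signal over DMSO.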

[3] = molecular target: Peroxisome proliferator-activated receptor gamma (Homo sapiens) (UniProt P37231); assay: ATG_PPARg_TRANS: Attagene TRANS-FACTORIAL HepG2 Assay for human Peroxisome Proliferator-activated Receptor-gamma (PPARg) (AID 2283007)
How it was run: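 HepG2 cells are transiently transfected with GAL4-UAS reporter units driven by chimeric NR-Gal4 fusions and dosed for 24 h. Reporter mRNA is quantified by RT-PCR, 6-FAM labelling, HpaI digestion and capillary electrophoresis. Induction is scored against DMSO.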

[4] = molecular target: Nuclear receptor subfamily 1 group I member 2 (Homo sapiens) (UniProt O75469); assay: ATG_PXR_TRANS: Attagene TRANS-FACTORIAL HepG2 Assay for human Pregnane X Receptor (PXR) (AID 2283008)
How it was run: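 HepG2 cells transiently transfected with GAL4-UAS reporter units and PXR-Gal4 chimera, exposed 24 h. Reporter mRNA quantified by RT-PCR, fluorescent labelling, HpaI digestion and capillary electrophoresis; gain of signal vs DMSO.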

[5] = molecular target: human Retinoic Acid Receptor gamma (RARg), RARG (gene 5916) (UniProt P13631); assay: ATG_RARg_TRANS: Attagene TRANS-FACTORIAL HepG2 Assay for human Retinoic Acid Receptor gamma (RARg) (AID 2283009)
How it was run: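 Transient transfection of HepG2 with multi-reporter constructs, then 24 h chemical treatment. Total RNA isolated, reverse-transcribed, PCR-amplified, fluorescently labelled and resolved by capillary electrophoresis; activity scored as mRNA induction versus DMSO.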

[6] = molecular target: human RAR-related Orphan Receptor beta (RORb), RORB (gene 6096) (UniProt Q92753); assay: ATG_RORb_TRANS: Attagene TRANS-FACTORIAL HepG2 Assay for human RAR-related Orphan Receptor beta (RORb) (AID 2283010)
How it was run: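 Readout is reporter-gene mRNA induction, detected as fluorescence after RT-PCR and capillary electrophoresis, fitted for gain of signal against DMSO controls. Transiently transfected HepG2 liver cells carrying GAL4-UAS reporter constructs were treated for 24 hours.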

[7] = molecular target: human RAR-related Orphan Receptor gamma (RORg), RORC (gene 6097) (UniProt P51449); assay: ATG_RORg_TRANS: Attagene TRANS-FACTORIAL HepG2 Assay for human RAR-related Orphan Receptor gamma (RORg) (AID 2283011)
How it was run: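 HepG2 cells transiently transfected with GAL4-UAS reporter units and chimeric RORg-Gal4 construct; after 24 h chemical exposure, reporter mRNA measured by RT-PCR with fluorescent capillary electrophoresis, gain of signal fitted against DMSO.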

[8] = molecular target: human Retinoid X Receptor beta (RXRb), RXRB (gene 6257) (UniProt P28702); assay: ATG_RXRb_TRANS: Attagene TRANS-FACTORIAL HepG2 Assay for human Retinoid X Receptor beta (RXRb) (AID 2283013)
How it was run: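 Transfect HepG2 with GAL4-UAS multi-reporter constructs (chimeric NR-Gal4, TRANS format); dose compound 24 h; isolate RNA, RT-PCR, FAM primer extension, HpaI digest; quantify by capillary electrophoresis; positive direction vs DMSO.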

[9] = molecular target: Retinoic acid receptor alpha (Homo sapiens) (UniProt P10276); assay: ATG_RARa_TRANS: Attagene TRANS-FACTORIAL HepG2 Assay for human Retinoic Acid Receptor alpha (RARa) (AID 2283005)
How it was run: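 HepG2 transiently transfected with multiplex GAL4-UAS reporter units including a human RARa–GAL4 chimera; 24 h compound exposure. Reporter mRNA quantified by RT-PCR, 6-FAM labeling and capillary electrophoresis; gain of signal versus DMSO.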

[10] = molecular target: Retinoic acid receptor RXR-alpha (Homo sapiens) (UniProt P19793); assay: ATG_RXRa_TRANS: Attagene TRANS-FACTORIAL HepG2 Assay for human Retinoid X Receptor alpha (RXRa) (AID 2283012)
How it was run: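 Transient transfection of human HepG2 with multiple GAL4-UAS reporter constructs; 24 h compound exposure; total RNA isolated, reverse-transcribed, PCR-amplified, 6-FAM labelled, HpaI-cut, resolved by capillary electrophoresis. Positive-direction fit versus DMSO.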

[11] = molecular target: human Thyroid Receptor alpha (THRa1), THRA (gene 7067) (UniProt P10827); assay: ATG_THRa1_TRANS: Attagene TRANS-FACTORIAL HepG2 Assay for human Thyroid Receptor alpha (THRa1) (AID 2283014)
How it was run: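 HepG2 cells transiently transfected with chimeric NR-Gal4 and GAL4-UAS reporter units, dosed 24 h. Reporter mRNA quantified by RT-PCR, fluorescent labeling, HpaI digestion and capillary electrophoresis; gain-of-signal fit versus DMSO.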

[12] = BSK_3C_Proliferation: Cell Proliferation Assessment in the BioMAP Diversity Plus: 3C Assay (AID 2283006; active = hit-call score of the fitted dose curve at least 0.9, where 1 is the maximum; inactive = score below 0.9); details: primary human endothelial cells (HUVEC)
How it was run: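 Read-out is total protein by SRB absorbance at 560 nm, taken as a proxy for relative cell number. Primary human umbilical vein endothelium cultured below confluence was dosed for 48 h, TCA-fixed and SRB-stained; curves were fitted bidirectionally versus DMSO.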

[13] = molecular target: human Peroxisome Proliferator-activated Receptor delta (PPARd), PPARD (gene 5467) (UniProt Q03181); assay: ATG_PPARd_TRANS: Attagene TRANS-FACTORIAL HepG2 Assay for human Peroxisome Proliferator-activated Receptor delta (PPARd) (AID 2283002)
How it was run: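 HepG2 cells transiently transfected with GAL4-UAS multiplexed reporter units driven by exogenous chimeric NR-GAL4 proteins; 24 h compound exposure. Reporter mRNA measured by RT-PCR, 6-FAM primer extension, HpaI digestion and capillary electrophoresis; gain of signal fitted relative to DMSO.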

Measured: AC50

Chain of human Peroxisome Proliferator-activated Receptor delta (PPARd), PPARD (gene 5467) (Q03181 whole entry, looked up, the tested form may be a part): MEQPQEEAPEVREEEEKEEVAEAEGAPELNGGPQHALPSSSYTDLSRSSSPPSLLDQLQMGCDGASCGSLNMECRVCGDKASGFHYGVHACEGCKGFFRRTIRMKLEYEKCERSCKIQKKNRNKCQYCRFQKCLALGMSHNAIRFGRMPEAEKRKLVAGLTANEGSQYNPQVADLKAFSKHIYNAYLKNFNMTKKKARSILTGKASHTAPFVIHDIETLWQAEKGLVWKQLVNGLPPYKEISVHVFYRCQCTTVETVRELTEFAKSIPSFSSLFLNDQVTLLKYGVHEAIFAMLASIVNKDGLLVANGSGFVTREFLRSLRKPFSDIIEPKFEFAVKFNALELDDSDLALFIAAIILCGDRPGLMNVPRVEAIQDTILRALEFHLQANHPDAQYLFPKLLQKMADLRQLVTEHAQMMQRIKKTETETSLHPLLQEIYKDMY
Chain of human Peroxisome Proliferator-activated Receptor alpha (PPARa), PPARA (gene 5465) (Q07869 whole entry, looked up, the tested form may be a part): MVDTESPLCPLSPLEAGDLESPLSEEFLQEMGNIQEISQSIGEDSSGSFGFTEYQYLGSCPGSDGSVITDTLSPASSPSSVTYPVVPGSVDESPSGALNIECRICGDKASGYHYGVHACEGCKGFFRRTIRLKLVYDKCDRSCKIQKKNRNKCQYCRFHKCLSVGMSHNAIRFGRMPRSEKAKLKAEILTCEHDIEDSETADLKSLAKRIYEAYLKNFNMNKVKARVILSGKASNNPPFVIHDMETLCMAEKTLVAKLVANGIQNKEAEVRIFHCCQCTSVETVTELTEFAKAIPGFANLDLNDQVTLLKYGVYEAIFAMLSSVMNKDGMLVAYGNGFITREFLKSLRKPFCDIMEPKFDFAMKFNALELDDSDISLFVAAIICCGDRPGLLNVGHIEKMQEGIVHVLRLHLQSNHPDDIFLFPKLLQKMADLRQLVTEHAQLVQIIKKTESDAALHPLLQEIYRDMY
Chain of human Thyroid Receptor alpha (THRa1), THRA (gene 7067) (P10827 whole entry, looked up, the tested form may be a part): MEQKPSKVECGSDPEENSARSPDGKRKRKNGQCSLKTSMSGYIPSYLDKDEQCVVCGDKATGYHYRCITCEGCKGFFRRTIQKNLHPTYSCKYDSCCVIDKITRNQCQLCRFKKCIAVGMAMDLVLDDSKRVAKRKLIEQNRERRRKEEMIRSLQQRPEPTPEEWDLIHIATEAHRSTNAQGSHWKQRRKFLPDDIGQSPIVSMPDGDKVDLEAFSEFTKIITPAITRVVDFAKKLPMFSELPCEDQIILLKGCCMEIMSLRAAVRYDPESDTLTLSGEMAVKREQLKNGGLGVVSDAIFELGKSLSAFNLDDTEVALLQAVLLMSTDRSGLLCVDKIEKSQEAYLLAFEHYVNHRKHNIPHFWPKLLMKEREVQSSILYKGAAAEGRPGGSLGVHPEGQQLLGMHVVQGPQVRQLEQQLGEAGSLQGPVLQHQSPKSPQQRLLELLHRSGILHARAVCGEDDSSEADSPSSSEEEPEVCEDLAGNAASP
Chain of Nuclear receptor subfamily 1 group I member 2 (Homo sapiens) (O75469 whole entry, looked up, the tested form may be a part): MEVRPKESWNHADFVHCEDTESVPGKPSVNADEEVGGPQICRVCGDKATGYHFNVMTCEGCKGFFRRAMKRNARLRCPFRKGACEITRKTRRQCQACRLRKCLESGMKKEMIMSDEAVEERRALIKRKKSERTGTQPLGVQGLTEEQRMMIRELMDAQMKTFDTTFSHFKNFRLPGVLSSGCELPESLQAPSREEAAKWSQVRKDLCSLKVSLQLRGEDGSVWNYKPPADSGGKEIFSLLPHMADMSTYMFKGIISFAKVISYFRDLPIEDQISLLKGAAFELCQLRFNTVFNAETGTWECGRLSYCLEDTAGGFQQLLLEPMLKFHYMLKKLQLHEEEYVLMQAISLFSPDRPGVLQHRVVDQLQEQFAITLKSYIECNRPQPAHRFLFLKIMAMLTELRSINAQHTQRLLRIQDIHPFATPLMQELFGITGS
Chain of human Retinoic Acid Receptor gamma (RARg), RARG (gene 5916) (P13631 whole entry, looked up): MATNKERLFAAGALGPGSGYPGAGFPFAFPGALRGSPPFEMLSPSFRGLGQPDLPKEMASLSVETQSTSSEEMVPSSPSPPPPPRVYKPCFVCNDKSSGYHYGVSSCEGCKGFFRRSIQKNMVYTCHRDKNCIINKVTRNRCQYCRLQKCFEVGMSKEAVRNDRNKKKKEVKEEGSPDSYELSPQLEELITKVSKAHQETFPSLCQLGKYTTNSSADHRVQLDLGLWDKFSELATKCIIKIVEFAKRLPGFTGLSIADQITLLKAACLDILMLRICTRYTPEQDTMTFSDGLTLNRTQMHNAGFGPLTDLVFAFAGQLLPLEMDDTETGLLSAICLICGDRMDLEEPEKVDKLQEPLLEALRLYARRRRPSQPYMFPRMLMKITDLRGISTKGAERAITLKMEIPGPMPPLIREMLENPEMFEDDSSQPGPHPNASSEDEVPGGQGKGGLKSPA
Chain of Retinoic acid receptor RXR-alpha (Homo sapiens) (P19793 whole entry, looked up, the tested form may be a part): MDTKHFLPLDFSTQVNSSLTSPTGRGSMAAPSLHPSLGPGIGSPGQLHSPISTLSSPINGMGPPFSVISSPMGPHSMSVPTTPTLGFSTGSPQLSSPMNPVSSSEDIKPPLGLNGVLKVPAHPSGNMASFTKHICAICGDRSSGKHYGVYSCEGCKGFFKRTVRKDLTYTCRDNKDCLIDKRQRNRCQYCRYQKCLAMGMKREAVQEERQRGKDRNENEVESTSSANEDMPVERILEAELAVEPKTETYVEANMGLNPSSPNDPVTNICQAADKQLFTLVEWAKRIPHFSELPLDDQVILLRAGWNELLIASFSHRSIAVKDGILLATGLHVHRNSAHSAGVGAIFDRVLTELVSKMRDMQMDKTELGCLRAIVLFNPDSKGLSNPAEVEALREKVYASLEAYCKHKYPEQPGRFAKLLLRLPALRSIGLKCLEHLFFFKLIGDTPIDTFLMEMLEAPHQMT
Chain of Retinoic acid receptor alpha (Homo sapiens) (P10276 whole entry, looked up, the tested form may be a part): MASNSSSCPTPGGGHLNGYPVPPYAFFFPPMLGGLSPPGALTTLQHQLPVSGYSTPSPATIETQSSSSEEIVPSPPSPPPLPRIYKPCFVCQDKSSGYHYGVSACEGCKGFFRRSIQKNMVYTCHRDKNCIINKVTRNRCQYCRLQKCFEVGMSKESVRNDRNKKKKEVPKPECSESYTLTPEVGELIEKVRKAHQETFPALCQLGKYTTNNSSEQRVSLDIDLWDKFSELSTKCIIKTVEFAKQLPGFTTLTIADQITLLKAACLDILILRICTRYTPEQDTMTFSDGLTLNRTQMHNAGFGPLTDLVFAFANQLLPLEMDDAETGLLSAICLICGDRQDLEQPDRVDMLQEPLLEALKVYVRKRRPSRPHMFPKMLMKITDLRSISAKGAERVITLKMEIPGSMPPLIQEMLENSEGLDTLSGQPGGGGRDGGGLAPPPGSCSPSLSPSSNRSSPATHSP
Chain of human RAR-related Orphan Receptor gamma (RORg), RORC (gene 6097) (P51449 whole entry, looked up, the tested form may be a part): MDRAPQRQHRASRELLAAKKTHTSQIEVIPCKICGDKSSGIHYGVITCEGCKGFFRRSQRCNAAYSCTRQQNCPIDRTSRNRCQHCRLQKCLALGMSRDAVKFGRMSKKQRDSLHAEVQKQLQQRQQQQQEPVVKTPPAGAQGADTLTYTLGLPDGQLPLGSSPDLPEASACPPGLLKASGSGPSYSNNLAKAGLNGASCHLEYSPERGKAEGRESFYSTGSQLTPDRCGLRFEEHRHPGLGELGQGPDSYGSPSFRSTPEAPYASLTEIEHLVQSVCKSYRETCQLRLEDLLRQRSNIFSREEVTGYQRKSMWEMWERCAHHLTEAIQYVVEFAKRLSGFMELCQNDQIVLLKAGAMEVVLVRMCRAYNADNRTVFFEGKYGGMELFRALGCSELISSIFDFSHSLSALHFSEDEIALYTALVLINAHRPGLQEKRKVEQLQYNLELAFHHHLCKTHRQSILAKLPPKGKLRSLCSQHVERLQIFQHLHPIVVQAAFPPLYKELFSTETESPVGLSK
Chain of Peroxisome proliferator-activated receptor gamma (Homo sapiens) (P37231 whole entry, looked up, the tested form may be a part): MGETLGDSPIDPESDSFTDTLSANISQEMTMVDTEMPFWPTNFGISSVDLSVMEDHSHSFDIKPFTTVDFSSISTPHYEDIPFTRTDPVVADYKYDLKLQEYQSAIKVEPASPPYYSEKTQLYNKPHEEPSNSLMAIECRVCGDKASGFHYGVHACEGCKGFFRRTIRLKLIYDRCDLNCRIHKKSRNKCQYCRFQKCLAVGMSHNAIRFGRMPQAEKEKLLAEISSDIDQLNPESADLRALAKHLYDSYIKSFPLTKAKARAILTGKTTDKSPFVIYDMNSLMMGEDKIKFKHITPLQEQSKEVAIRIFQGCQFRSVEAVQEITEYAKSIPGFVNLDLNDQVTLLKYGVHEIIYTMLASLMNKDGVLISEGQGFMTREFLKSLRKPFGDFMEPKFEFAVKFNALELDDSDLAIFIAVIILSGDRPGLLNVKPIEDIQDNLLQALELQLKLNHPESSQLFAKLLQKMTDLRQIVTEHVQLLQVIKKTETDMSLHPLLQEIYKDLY
Chain of human Retinoid X Receptor beta (RXRb), RXRB (gene 6257) (P28702 whole entry, looked up, the tested form may be a part): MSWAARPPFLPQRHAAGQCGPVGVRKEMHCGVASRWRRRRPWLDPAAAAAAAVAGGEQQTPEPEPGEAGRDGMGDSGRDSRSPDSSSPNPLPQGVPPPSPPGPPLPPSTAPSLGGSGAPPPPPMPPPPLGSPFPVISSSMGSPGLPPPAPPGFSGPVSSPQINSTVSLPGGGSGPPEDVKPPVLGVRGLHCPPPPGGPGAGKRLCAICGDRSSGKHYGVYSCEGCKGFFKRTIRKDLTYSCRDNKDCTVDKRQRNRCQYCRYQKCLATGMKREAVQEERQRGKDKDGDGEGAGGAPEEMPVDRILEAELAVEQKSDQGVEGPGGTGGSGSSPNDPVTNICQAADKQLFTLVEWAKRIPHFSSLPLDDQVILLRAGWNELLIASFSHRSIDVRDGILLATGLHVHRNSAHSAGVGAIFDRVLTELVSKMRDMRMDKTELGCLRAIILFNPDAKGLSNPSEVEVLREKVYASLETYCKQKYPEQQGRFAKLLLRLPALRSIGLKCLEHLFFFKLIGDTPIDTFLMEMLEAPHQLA

COc1ccccc1N=Nc1c(S(=O)(=O)O)cc2cc(S(=O)(=O)O)cc(NC(C)=O)c2c1O
not listed: [9] | [10] | [11] | [12] | [13]
inactive: all other assays above

C=C(C)C1CC=C(C)C(=O)C1 (configuration not stated)
inactive: [1] | [9] | [3] | [4] | [8]

c1ccc2[nH]cnc2c1
inactive: [1] | [9] | [4] | [5] | [6] | [10] | [11]

CCCC1O[C@@H]2C[C@H]3[C@@H]4CCC5=CC(=O)C=C[C@]5(C)[C@H]4[C@@H](O)C[C@]3(C)[C@]2(C(=O)CO)O1 (some centres not stated)
inactive: [1] | [2] | [3] | [5]
active: [4] 1.36 µM

CC(C)C[C@H](NC(=O)OCC1c2ccccc2-c2ccccc21)C(=O)O
inactive: [6] | [10] | [8] | [11]
active: [1] 40 µM | [3] 23.1 µM | [4] 12.5 µM

CC(C)(N=C=O)c1cccc(C(C)(C)N=C=O)c1
inactive: [12]

O=Cc1ccccc1S(=O)(=O)O
inactive: [13] | [3] | [11]

Nc1ccccc1[N+](=O)[O-]
inactive: [13] | [3] | [4] | [10] | [8] | [11]

O=C1NC2NC(=O)NC2N1 (configuration not stated)
inactive: [13] | [9] | [3] | [6] | [7] | [10]

CCCCSCCCC
inactive: [13] | [3] | [4] | [10] | [11]

CCCC(C)=O
inactive: [13] | [9] | [5] | [6] | [8] | [11]

CCCCCCC(C)Nc1ccc(Nc2ccccc2)cc1 (configuration not stated)
inactive: [13]
active: [3] 11.7 µM | [4] 1.53 µM | [10] 34.4 µM | [8] 30.2 µM | [11] 27.1 µM

CC(C)(C)OC(=O)c1ccc(O)cc1
active: [3] 39.4 µM
inactive: [13]

COCCc1ccc(OCC(O)CNC(C)C)cc1 (configuration not stated)
inactive: [13] | [9] | [3] | [4] | [10]

OC[C@H]1O[C@@H](Oc2ccc(O)cc2)[C@H](O)[C@@H](O)[C@@H]1O
inactive: [13] | [4]

O=C(c1ccccc1)C(O)c1ccccc1 (configuration not stated)
inactive: [13] | [9] | [3] | [4] | [6] | [7] | [11]

NC1CCCCC1N (configuration not stated)
inactive: [13] | [9] | [4]

CCc1ccc(O)c(OC)c1
inactive: [13] | [3] | [4]

CC1C2CC(CC2C2CCCC(O)C2)C1(C)C (configuration not stated)
inactive: [13] | [3] | [5] | [7] | [10] | [8]

COc1ccc(N)c([N+](=O)[O-])c1
inactive: [13] | [3] | [4] | [6] | [8] | [11]

C=C1C[C@]23C[C@@]1(O)CC[C@H]2[C@@]12C=C[C@H](O)[C@@](C)(C(=O)O1)[C@H]2[C@@H]3C(=O)O
inactive: [13] | [3] | [7] | [10] | [8] | [11]

C1CCOC1
inactive: [13] | [9] | [3] | [5] | [6] | [10] | [8]

CCc1ncc(C)[nH]1
inactive: [13] | [3] | [4] | [11]

CCCCCCOCCOCCO
inactive: [13] | [3] | [4] | [5] | [10]

CC(C)Nc1nc(N)nc(Cl)n1
inactive: [13] | [3] | [4] | [11]

C=CCOC(=O)CCCCCC
inactive: [13] | [3] | [4] | [6] | [7] | [10] | [8]

C=COCCOCCOC=C
inactive: [13] | [3] | [8]

Cc1c(C2(c3cc(Br)c(O)c(Br)c3C)OS(=O)(=O)c3ccccc32)cc(Br)c(O)c1Br
inactive: [13] | [3] | [5] | [6] | [7] | [10] | [11]
active: [4] 13 µM

CCCOC(=O)c1c(Cl)c(Cl)c(Cl)c(Cl)c1C(=O)OCCC
active: [3] 5.66 µM | [4] 4.24 µM | [8] 10.6 µM
inactive: [13] | [10] | [11]

Cc1ccc2c(c1)C(=O)OC2=O
inactive: [13] | [9] | [3] | [4] | [6] | [10] | [8]

COc1ccc(N=Nc2cc(C)c(N=Nc3ccc(S(=O)(=O)O)cc3)cc2OC)cc1
inactive: [13] | [4] | [6] | [7]
active: [3] 25.4 µM

C=CCCCCCCCCCC
inactive: [13] | [3] | [6] | [7] | [10] | [11]

O=C(CC(=O)c1ccccc1)c1ccccc1
inactive: [13] | [7]
active: [3] 3.74 µM | [11] 58.5 µM

C=CCCC(=O)/C=C/C1C(C)=CCCC1(C)C (configuration not stated)
inactive: [13] | [10] | [11]
active: [3] 24.4 µM | [4] 2.37 µM | [8] 25.2 µM
